# A selection: hits, their analogues and other compounds. The true share with any hit is near 0.54%.
# VHR inh abs = DUSP3 (human) phosphatase inhibition | P51452 | recombinant VHR phosphatase, pNPP absorbance | inhibition, % at 13.3 µM | 290,000 tested, 0.52% active | AID 1654; in the data active = inhibition above about 50%
# Mtb RmlCD inh = inhibitors of Mycobacterium tuberculosis RmlC and RmlD coupled enzymes. P9WH09+P9WH11. RmlC+RmlD coupled enzyme assay, percent inhibition; primary screen in compound mixtures. inhibition, % at 3.6 µM. 160,000 tested, 0.03% active. AID 1533; in the data active = inhibition mostly above about 34%, no sharp cut-off
# * marks the source's active call; other numbers are inactive results; · = no result given.
SMILES,VHR inh abs,Mtb RmlCD inh
O=C(NCc1cccnc1)/C(=C/c1ccc(Cl)cc1)NC(=O)c1ccccc1,11,·
Cc1ccc(O)c(C(=O)c2cnc3c(c2)COc2ccccc2-3)c1,9,·
CCN(CC)CCCN1C(=O)c2oc3ccccc3c(=O)c2C1c1cccs1 (stereo not drawn),2,·
Cn1c(=O)c(C(=O)NC2CCCCCCC2)c(O)c2ccccc21,19,-3
CCCc1cc(=O)oc2cc(OCC(=O)Nc3ccc(S(N)(=O)=O)cc3)ccc12,57*,·
Cc1c(C(=O)N2CCCCC2)c(S(=O)(=O)N(C)Cc2ccco2)c(C)n1C,-22,·
CCOc1ccc(NC(=O)C2CCCN(S(=O)(=O)c3ccc4c(c3)CCCN4C(C)=O)C2)cc1 (stereo not drawn),13,·
Cc1ccc2nc3c(c(N)c2c1)CCN3c1ccccc1,11,-3
Cc1ccc(NC(=O)N2CCCc3ccccc32)cc1C,53*,·
Cc1cc(C)c2c(CC(=O)NN(C)C)coc2c1,53*,·
CCc1ccc(-c2cc(C)no2)cc1S(=O)(=O)N1CCCN(Cc2ccc(F)cc2)C1,4,·
Cc1ccc(CS(=O)(=O)CC(C)(O)c2ccc(Cl)cc2)cc1 (stereo not drawn),6,·
COc1ccc(S(=O)(=O)N2CCC(C(=O)NCCC(=O)Nc3ccc(Cl)cc3)CC2)cc1,57*,·
Cc1ccc(OCC(=O)N/N=C\c2c(C)[nH]n(-c3ccccc3)c2=O)c([N+](=O)[O-])c1,56*,-8
COCC(=O)N(Cc1cc2ccc(C)c(C)c2n2nnnc12)C1CCCC1,54*,6
CCCc1cc(=O)oc2cc(OCC(=O)NCC(O)c3ccccc3)ccc12 (stereo not drawn),53*,·
COc1ccc(Cl)cc1N(CC(=O)Nc1ccccc1C(=O)N1CCCC1)S(C)(=O)=O,58*,·
O=C(COc1ccccc1)N=C1SC2CS(=O)(=O)CC2N1Cc1ccccc1 (stereo not drawn),60*,·
O=S(=O)(c1ccc(F)cc1)N1CCc2ccccc2C1,11,·
CC(=O)NCC(=O)OCC(=O)c1ccc(Cl)cc1,2,7
CS(=O)(=O)N1CCN(c2ccc([N+](=O)[O-])c(NCc3ccccc3)c2)CC1,20,3
Cc1ccc(O)c(CNc2nc3ccccc3n2C(C)C)c1,6,·
N#Cc1cnn2c(-c3ccccc3)ccnc12,18,11
CN1CCC(=O)N([C@H](CSc2ccc(Br)cc2)c2ccccc2)CC1,15,·
COc1ccc2c(CC(=O)OCC(=O)Nc3sc4c(c3C#N)CCC(C)C4)coc2c1 (stereo not drawn),13,·
SMILES,VHR inh abs,Mtb RmlCD inh
CNC(=S)NNS(=O)(=O)c1ccc(OC)cc1OC,-11,·
Cc1ccc(NC(=O)NCc2ccc3[nH]c(C)cc3c2)cc1,-3,-10
COc1ccc(C)cc1S(=O)(=O)N1CCN(C(=O)c2ncoc2-c2ccc(C)cc2)CC1,0,·
COc1ccc(NC(=O)C2CCCN(C(=O)Nc3ccc(F)cc3)C2)cc1OC (stereo not drawn),36,·
Cc1ccc(NC(=O)c2ccc3nc(N4CCOCC4)sc3c2)c(Cl)c1,56*,·
CC1CN(c2ccc([N+](=O)[O-])c(NCCOc3ccc(Cl)cc3)c2)CC(C)N1 (stereo not drawn),-5,·
CCOC(=O)c1c(S(=O)(=O)Nc2ccc(C)c(F)c2)c(C)n(C)c1C,35,·
N#C/C(=C\c1ccccc1Cl)C(=O)NC(=O)Oc1ccccc1,37,6
C=CCNC(=O)c1ccc(CSc2nc3ccccc3s2)cc1,10,·
CCn1ncc(CN2CCC(Oc3ccc(C(=O)N4CCCC4)cc3)CC2)c1C,8,·
Cc1ccc(Cc2c(C)nc3nc(SCC(=O)NCc4ccco4)nn3c2C)cc1,4,4
OC(CNCC1CCCCC1)COc1ccccc1 (stereo not drawn),51*,·
CCN(Cc1ccccc1)C(=O)CCS(=O)(=O)c1cc2c(cc1Cl)NC(=O)CO2,-6,·
Cc1ccc(NC2CCCN(C(=O)CCc3ccncc3)C2)cc1C (stereo not drawn),19,·
COc1ccc(OCC(O)Cn2c(N3CCCCC3)nc3c2c(=O)n(C)c(=O)n3C)cc1 (stereo not drawn),58*,·
Cc1cccc(C)c1NC(=S)NC(C)CCc1ccccc1 (stereo not drawn),60*,14
CC(C)(C)OC(=O)N[C@@H](Cc1ccccc1)C(=O)N1CCC(C(=O)N[C@@H](Cc2c[nH]c3ccccc23)C(=O)O)CC1,7,·
C/C=C/c1ccc(OCCSc2nc(C)cc(=O)[nH]2)c(OC)c1,8,·
COc1ccccc1CNc1ncnc2cc(Cl)ccc12,41,-7
CC(C)CCN1C(=O)c2ccc(-c3nc4ccccc4c(=O)o3)cc2C1=O,50*,·
COc1cccc(OC)c1C(=O)N1CCN(S(=O)(=O)c2ccccc2)CC1,-12,-9
COc1ccc(NC(=O)c2ccco2)cc1NC(=O)c1c(F)c(F)c(OC)c(F)c1F,6,-6
COC(=O)CCC(=O)NC1CC(C)(C)Cc2c1cnn2-c1ccccc1 (stereo not drawn),57*,·
